Records with an inconclusive call do not appear. Active and inactive are the calls of the source. Unless noted, the call rests on the fitted dose curve; in most records, active means well fitted curve in either direction with a large enough effect (not every such curve was filed as active); inconclusive means small, poorly fitted or top-dose-only effect, or another doubt; inactive means flat fitted curve, though single readings scatter.
Experiments:
[1] = target: Lysosomal acid glucosylceramidase (Homo sapiens) (UniProt P04062); assay: Glucocerebrosidase-p2 (AID 348; in the data active means potency below about 10 µM; further: potency means the concentration at half of the fitted maximal effect); conditions: purified GBA, blue fluorogenic substrate, 40 min
How it was run: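 Compounds titrated from 0.6 nM upwards against 0.2 nM enzyme in pH 5.9 citric acid/KH2PO4, taurocholate, tween-20; blue fluorogenic substrate 80 uM, 40 min room temperature, stopped and read Ex 365/Em 440 for AC50.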

[2] = AP1 Signaling Pathway (AID 357); conditions: ME-180 AP-1-bla reporter, EGF-induced, beta-lactamase ratio, 5 h; at 7.69 µM (top of the series) unless noted;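 further: ME-180 reporter cells stimulated with EGF at its EC50 level; on the % scale 0 is the no-effect control and ±100 the full control effect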
How it was run: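 First, ME-180 AP-1-bla cells were cultured overnight at 37 °C in low-serum Opti-MEM. Next, titrated compounds with EC50 EGF were incubated 5 hours. Finally, CCF4 was added for 2.5 hours and the 460/530 nm ratio recorded.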

[3] = Stat Signaling Pathway (AID 446); conditions: ME-180 SIE beta-lactamase reporter, IL-6 stimulated, 5 h; at 7.69 µM (top of the series) unless noted;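 further: ME-180 cervical cancer cells given 40 pM IL-6 alongside compound; SIE-controlled beta-lactamase reporter measured as 460/530 nm FRET emission ratio; on the % scale 0 is the no-effect control and ±100 the full control effect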
How it was run: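 ME-180 cells carrying a SIE-driven beta-lactamase reporter are stimulated with 40 pM IL-6 for 5 h at 37C in the presence of compound. The 460/530 nm FRET substrate ratio is read after 2.5 h at RT. Data are normalised to 300 pM IL-6 and to 125 nM JAK inhibitor controls.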

[4] = target: Glucocorticoid receptor (Homo sapiens) (UniProt P04150); assay: GR-GFP Redistribution (AID 450;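 active means compounds whose dose series gives a full or clear partial fitted curve of increased nuclear translocation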; further: potency means the concentration at half of the fitted maximal effect); conditions: U2OS GR-GFP nuclear translocation, laser cytometry, 2 h
[5] = target: Glucocorticoid receptor (Homo sapiens) (UniProt P04150); assay: GR-EFC Redistribution (AID 451; calls by dose curve; further: potency means the concentration at half of the fitted maximal effect); conditions: CHO-K1 GR-EFC translocation, beta-gal luminescence, 2 h
How it was run: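 Translocation of GR-ED fusion to nuclear EA restores b-gal, read by luminescence after 1 h room-temperature detection. Engineered CHO-K1 biosensor cells, 1,000/well, exposed 2 h at 37 C to titrations up to 46 uM final.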

[6] = target: Mitogen-activated protein kinase 10 (Mus musculus) (UniProt Q61831); assay: JNK3 AlphaScreen Assay (AID 530); conditions: JNK3 lysate, c-Jun phosphorylation; series mostly up to 11.4 µM;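 further: kinase came from lysate of stimulated human HepG2 cells; signal reports phosphorylation of biotinylated GST-cJun 1-79 at Ser73 with 10 µM ATP; on the % scale 0 is the no-effect control and ±100 the full control effect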
How it was run: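 Compound titrations were preincubated 15 minutes at room temperature with substrate, antibody and pre-activated JNK3-containing HepG2 lysate. Reactions were started with 10 uM ATP and stopped with EDTA-containing bead buffer for AlphaScreen detection.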

[7] = target: 3',5'-cyclic-AMP phosphodiesterase 4B (Homo sapiens) (UniProt Q07343); assay: qHTS Assay for Inhibitors of PDE-IV (AID 607; active means well fitted activation curve with a large enough effect in the main read-out, with a control signal flat, not every such curve was filed as active; further: % of control where 0% means no effect); conditions: HEK293 ACTOne CNG channel cells, membrane potential fluorescence; series mostly up to 22.9 µM
How it was run: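 HEK293 ACTOne cells with CNG channel (1000/well), endogenous PDE4; membrane potential dye, compounds up to 22.9 uM final. Fluorescence Ex 535/Em 590; RO 20-1724 (100 uM final) as reference.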

[8] = target: Cytochrome P450 3A4 (Homo sapiens) (UniProt P08684); assay: qHTS Assay for Activators of Cytochrome P450 3A4 (AID 885; active means well fitted curve in the direction sought with a large enough effect; an effect the other way counts as inactive or inconclusive; further: nearly all actives have a fitted effect of over 65% in size); conditions: recombinant CYP3A4, Luciferin-PPXE luminescence, 60 min; series mostly up to 11.4 µM
How it was run: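 Human CYP3A4 (20 nM) with Luciferin-PPXE at 25 uM (its KM) in 200 mM KPO4; 10 min compound preincubation, then NADPH regeneration and 60 min reaction at RT. Luciferin read by luminescence; normalized to 57 uM ketoconazole full inhibition.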

[9] = target: Cytochrome P450 2C9 (Homo sapiens) (UniProt P11712); assay: qHTS Assay for Inhibitors and Substrates of Cytochrome P450 2C9 (AID 883; active means well fitted curve in the direction sought with a large enough effect; an effect the other way counts as inactive or inconclusive; further: potency means the concentration at half of the fitted maximal effect; nearly all actives have a fitted effect of over 60% in size); conditions: recombinant CYP2C9, luciferin-H luminescence, 60 min; series mostly up to 11.4 µM
How it was run: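 Luminescent read-out of deoxyluciferin hydroxylation, normalized to 57uM sulphaphenazole (AC100). Reaction: 10nM enzyme, 100uM Luciferin-H (equal to KM), 25mM KPO4, 10 min compound preincubation, then 60 min with NADPH regeneration, both at 37C.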

[10] = target: Cytochrome P450 2C19 (Homo sapiens) (UniProt P33261); assay: qHTS Assay for Inhibitors and Substrates of Cytochrome P450 2C19 (AID 899; active means well fitted curve in the direction sought with a large enough effect; an effect the other way counts as inactive or inconclusive; further: on the % scale 0 is the no-effect control and ±100 the full control effect; nearly all actives have a fitted effect of over 60% in size); conditions: recombinant CYP2C19, luciferin-H EGE luminescence; series mostly up to 11.4 µM
How it was run: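 Luminescence readout of luciferin formed from 10uM Luciferin-H EGE (KM level) by 5 nM CYP2C19 in 50mM KPO4. 60 min NADPH-driven reaction at 37C after 10 min compound preincubation; data scaled to 57uM ketoconazole inhibition.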

Chain of 3',5'-cyclic-AMP phosphodiesterase 4B (Homo sapiens) (Q07343 whole entry, looked up): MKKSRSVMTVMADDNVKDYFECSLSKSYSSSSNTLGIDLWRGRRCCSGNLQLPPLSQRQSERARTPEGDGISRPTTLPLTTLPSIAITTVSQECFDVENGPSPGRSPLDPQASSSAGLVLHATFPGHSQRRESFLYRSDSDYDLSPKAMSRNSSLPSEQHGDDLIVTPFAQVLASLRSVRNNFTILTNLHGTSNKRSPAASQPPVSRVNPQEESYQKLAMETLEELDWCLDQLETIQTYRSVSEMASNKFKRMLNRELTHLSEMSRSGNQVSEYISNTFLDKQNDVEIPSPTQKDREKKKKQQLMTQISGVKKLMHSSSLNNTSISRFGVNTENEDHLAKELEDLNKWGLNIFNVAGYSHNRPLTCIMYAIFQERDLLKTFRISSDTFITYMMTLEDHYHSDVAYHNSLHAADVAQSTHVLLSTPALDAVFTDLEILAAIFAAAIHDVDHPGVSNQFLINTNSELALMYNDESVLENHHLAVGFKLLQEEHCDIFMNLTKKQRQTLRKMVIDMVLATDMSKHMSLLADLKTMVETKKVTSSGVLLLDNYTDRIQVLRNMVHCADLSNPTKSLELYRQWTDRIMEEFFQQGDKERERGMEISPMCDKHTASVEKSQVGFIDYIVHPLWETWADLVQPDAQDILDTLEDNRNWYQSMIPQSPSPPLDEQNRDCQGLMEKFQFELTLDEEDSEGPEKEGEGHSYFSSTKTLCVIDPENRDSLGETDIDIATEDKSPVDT
Chain of Lysosomal acid glucosylceramidase (Homo sapiens) (P04062 whole entry, looked up): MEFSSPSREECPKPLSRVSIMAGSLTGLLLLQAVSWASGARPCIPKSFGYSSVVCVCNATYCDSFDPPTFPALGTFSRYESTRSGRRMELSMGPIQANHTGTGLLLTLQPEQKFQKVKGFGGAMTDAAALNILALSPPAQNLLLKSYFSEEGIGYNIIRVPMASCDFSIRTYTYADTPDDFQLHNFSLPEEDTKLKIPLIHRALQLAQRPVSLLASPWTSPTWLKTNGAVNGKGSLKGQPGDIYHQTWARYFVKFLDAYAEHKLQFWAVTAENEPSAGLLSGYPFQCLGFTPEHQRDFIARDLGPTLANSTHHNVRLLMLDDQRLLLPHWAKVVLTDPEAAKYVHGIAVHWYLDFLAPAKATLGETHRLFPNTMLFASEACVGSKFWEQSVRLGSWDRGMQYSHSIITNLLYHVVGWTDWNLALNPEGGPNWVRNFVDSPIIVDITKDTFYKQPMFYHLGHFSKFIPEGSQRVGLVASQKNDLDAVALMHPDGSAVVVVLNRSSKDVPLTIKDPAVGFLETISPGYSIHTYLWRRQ
Chain of Glucocorticoid receptor (Homo sapiens) (P04150 whole entry, looked up, the tested form may be a part): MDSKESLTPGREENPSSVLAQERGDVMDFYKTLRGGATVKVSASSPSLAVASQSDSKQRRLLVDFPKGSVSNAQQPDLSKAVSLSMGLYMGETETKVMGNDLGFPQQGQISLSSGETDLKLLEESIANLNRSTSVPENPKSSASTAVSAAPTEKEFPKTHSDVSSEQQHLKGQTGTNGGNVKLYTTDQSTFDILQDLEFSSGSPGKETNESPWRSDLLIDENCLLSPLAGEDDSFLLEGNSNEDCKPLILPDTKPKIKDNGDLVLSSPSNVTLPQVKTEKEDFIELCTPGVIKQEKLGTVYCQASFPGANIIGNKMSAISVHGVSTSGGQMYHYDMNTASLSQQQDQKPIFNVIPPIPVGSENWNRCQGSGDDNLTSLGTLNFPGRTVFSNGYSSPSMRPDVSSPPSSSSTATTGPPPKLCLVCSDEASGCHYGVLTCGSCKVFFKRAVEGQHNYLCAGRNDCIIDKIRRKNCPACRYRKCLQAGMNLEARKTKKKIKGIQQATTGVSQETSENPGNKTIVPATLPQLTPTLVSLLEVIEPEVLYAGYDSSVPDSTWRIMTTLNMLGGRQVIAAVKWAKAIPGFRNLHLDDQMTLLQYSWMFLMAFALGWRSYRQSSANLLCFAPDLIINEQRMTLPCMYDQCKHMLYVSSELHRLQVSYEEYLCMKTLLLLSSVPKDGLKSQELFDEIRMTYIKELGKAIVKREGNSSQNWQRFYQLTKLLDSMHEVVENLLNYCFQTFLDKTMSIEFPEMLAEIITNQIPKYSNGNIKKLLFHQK
Chain of Cytochrome P450 3A4 (Homo sapiens) (P08684 whole entry, looked up): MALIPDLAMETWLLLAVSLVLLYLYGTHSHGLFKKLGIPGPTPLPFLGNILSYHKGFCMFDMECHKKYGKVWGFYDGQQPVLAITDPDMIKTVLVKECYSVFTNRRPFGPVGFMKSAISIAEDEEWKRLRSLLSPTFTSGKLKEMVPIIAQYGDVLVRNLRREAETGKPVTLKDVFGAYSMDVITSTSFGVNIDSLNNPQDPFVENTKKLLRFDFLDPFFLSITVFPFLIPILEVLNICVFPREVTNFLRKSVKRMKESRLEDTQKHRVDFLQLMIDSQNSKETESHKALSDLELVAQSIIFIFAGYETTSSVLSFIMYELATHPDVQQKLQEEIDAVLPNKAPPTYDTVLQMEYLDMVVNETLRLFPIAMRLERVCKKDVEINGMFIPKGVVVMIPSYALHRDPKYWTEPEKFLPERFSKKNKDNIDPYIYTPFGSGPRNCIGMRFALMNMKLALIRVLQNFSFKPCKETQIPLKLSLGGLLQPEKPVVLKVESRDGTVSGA
Chain of Cytochrome P450 2C19 (Homo sapiens) (P33261 whole entry, looked up): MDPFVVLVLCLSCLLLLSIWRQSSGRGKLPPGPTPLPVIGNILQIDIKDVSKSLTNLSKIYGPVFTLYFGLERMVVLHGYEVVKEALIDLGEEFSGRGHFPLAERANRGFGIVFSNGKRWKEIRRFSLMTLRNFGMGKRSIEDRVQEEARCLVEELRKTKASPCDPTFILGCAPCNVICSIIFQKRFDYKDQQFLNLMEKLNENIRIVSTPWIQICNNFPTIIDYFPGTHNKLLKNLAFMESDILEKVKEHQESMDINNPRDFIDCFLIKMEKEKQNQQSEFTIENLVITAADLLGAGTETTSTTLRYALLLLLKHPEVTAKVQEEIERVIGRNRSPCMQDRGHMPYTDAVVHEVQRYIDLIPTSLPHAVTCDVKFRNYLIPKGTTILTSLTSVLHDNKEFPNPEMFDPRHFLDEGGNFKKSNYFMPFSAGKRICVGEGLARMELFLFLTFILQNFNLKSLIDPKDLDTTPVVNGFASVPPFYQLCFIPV
Chain of Cytochrome P450 2C9 (Homo sapiens) (P11712 whole entry, looked up): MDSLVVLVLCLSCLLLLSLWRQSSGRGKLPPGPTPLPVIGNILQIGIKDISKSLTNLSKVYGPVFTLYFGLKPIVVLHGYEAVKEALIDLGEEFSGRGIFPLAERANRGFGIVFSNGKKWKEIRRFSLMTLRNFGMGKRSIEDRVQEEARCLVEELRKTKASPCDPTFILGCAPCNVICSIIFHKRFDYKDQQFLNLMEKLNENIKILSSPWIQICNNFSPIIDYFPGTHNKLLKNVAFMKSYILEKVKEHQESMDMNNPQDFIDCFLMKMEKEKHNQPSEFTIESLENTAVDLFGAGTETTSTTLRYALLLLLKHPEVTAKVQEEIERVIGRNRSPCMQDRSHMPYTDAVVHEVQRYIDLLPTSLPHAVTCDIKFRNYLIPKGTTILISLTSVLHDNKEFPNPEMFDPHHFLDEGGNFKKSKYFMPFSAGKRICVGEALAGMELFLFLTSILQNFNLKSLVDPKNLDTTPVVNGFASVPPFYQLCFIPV

Nc1ncnc2nc(-c3ccc(C[P+](c4ccccc4)(c4ccccc4)c4ccccc4)cc3)[nH]c12
inactive: Potency [1] > 11.4 µM | activity change, negative = inhibition [2] 3.32% | activity, negative = inhibition [3] 1.06% | Potency [4] > 46 µM | Potency [5] > 9.22 µM | Potency [6] | Potency [7]

Cc1cc(Nc2ccc(N=Nc3ccc(O)c4ncccc34)cc2)nc(C)n1
inactive: Potency [1] > 11.4 µM | activity change, negative = inhibition [2] 9.64% | Potency [4] > 46 µM | Potency [5] > 9.22 µM | Potency [6] | Potency [7]

O=c1cnc2cnc(N3CCNCC3)nc2n1CCc1ccccc1
inactive: Potency [1] > 11.4 µM | activity change, negative = inhibition [2] -5.27% | activity, negative = inhibition [3] -12.8% | Potency [4] > 9.22 µM | Potency [5] > 46 µM | Potency [6] | Potency [7] | Potency [8]

O=C1c2ccccc2-c2ccc(N(Cc3ccc(Br)cc3)Cc3ccc(Br)cc3)cc21
inactive: Potency [1] > 11.4 µM | activity change, negative = inhibition [2] -16.3% | activity, negative = inhibition [3] 4.89% | Potency [4] > 46 µM | Potency [5] > 9.22 µM | Potency [7]

O=C(O)c1cc(-c2ccc(-c3ccccc3)cc2)nc2cc3ccccc3cc12
inactive: Potency [1] > 11.4 µM | activity change, negative = inhibition [2] -7.09% | activity, negative = inhibition [3] -0.262% | Potency [4] > 46 µM | Potency [5] > 9.22 µM | Potency [6] | Potency [7]

O=C(O)c1ccc(N[C@H](c2ccccc2)c2ccc3cccnc3c2O)cc1
inactive: Potency [1] > 11.4 µM | activity change, negative = inhibition [2] -0.822% | activity, negative = inhibition [3] -17% | Potency [4] > 46 µM | Potency [5] > 9.22 µM | Potency [6] | Potency [7]

CC1(C)COCN1COC1CCCCC1
inactive: Potency [1] > 11.4 µM | activity change, negative = inhibition [2] -2.54% | Potency [4] > 46 µM | Potency [5] > 9.22 µM | Potency [6] | Potency [7]

O=C(c1[nH]o[n+](=O)c1C(=O)c1csc2ccccc12)c1csc2ccccc12
active: Potency [9] 1.58 µM
inactive: Potency [1] > 11.4 µM | activity change, negative = inhibition [2] 3.39% | activity, negative = inhibition [3] -7.78% | Potency [4] > 46 µM | Potency [5] > 9.22 µM | Potency [6] | Potency [7] | Potency [8]

O=C(O)CC[P+](c1ccccc1)(c1ccccc1)c1ccccc1
inactive: Potency [1] > 11.4 µM | activity change, negative = inhibition [2] 2.51% | activity, negative = inhibition [3] 4.75% | Potency [4] > 46 µM | Potency [5] > 9.22 µM | Potency [6] | Potency [10]

CC(=O)NC1=C(OS(=O)(=O)c2ccc(C)cc2)CN(C)C1=O
inactive: Potency [1] > 11.4 µM | activity change, negative = inhibition [2] 24.1% | activity, negative = inhibition [3] -10.5% | Potency [4] > 46 µM | Potency [5] > 9.22 µM | Potency [6] | Potency [7]

From PubChem BioAssay (NCATS)
